# Screening results deposited in PubChem BioAssay by National Center for Advancing Translational Sciences (NCATS).
# Compounds with a hit are over-represented: about 5.7% of the library has one in this group of screens.
# HT1080NT lethal: kills 2HG-producing HT-1080-NT fibrosarcoma cells | HT-1080-NT fibrosarcoma viability, CellTiter-Glo ATP luminescence, 48 h | Potency, µM (highest dose often 46.1 µM), for the others: at the top dose activity, negative = less viability, actives largely listed as cytotoxic | 1.6% of 360,000 active;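 also: NT is the 2HG producing partner of a matched IDH1 knockdown line; 0% = DMSO-treated cells and -100% = media-only wells without cells; nearly all actives have a fitted effect of over 55% in size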
#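 Read-out is CellTiter-Glo luminescence after 10 minutes at room temperature, following 48 hours' compound treatment of HT-1080-NT cells (750 cells/well, RPMI, 5% FBS, 37 degrees C).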
# KB-V1 cytotox: kills drug-selected multidrug resistant KB-V1 cells; 3.4% of 400,000 active; Potency, µM (doses to about 46.1 µM), most hits filed as cytotoxic; KB-V1 MDR cells viability, CellTiter-Glo, 72 h; also: nearly all actives have a fitted effect of over 60% in size
#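 Cells of the MDR subline KB-V1 are plated, dosed with compound at multiple concentrations, and incubated 72 h at 37 degrees C; CellTiter-Glo is then added and luminescence read after 10 min.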
# KB-3-1 cytotox: kills parental KB-3-1 adenocarcinoma cells | Potency, µM (series often up to 46.1 µM), most hits filed as cytotoxic | AID 1347075 | 1.4% of 400,000 active | KB-3-1 viability, CellTiter-Glo ATP luminescence, 72 h; also: nearly all actives have a fitted effect of over 60% in size
#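 Parental KB-3-1 adenocarcinoma cells in phenol-red-free DMEM with 10% FBS were pin-treated with compounds at several concentrations, incubated 72 h at 37 °C, and viability read by CellTiter-Glo luminescence; concentration-effect curves were fitted after normalization.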
# HT1080 IDH1KD tx: kills HT-1080 cells with IDH1 knockdown. HT-1080 IDH1 knockdown viability, ATP luminescence, 48 h. Potency, µM (series often up to 46.1 µM), inactives show at the highest dose activity, negative = toxicity, actives largely listed as cytotoxic. 2% of 360,000 active;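 also: 0% = DMSO wells and -100% = cell-free medium wells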
#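 IDH1KD HT-1080 cells, 750/well, RPMI + 5% FBS; compound pinned after 2 h settling; 48 h, 37 °C; CellTiter-Glo luminescence; % activity normalised to DMSO and no-cell wells; curves fitted, classed by r2 and efficacy.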
# An asterisk follows results filed as active; i = inactive; ? = inconclusive; · = no result shown; [ ] = remark or other dose. Calls follow the shape of the dose curve; as a rule, active = well fitted curve in the direction sought with a large enough effect; inconclusive = small, poorly fitted or top-dose-only effect, or another doubt; inactive = no such curve, though single readings can be large; an effect the other way counts as inactive or inconclusive. Unless noted, % is scaled to controls: 0 for no effect and ±100 for the full control effect; potency is read from the fitted curve at half-maximal effect.
SMILES,HT1080NT lethal,KB-V1 cytotox,KB-3-1 cytotox,HT1080 IDH1KD tx
Cc1cc(N)cc(C)c1-c1c(Br)cc(N)cc1Br,?,16µM*,13µM*,?
Cc1c(C(=O)N2CCc3ccccc3C2)oc2ccc(S(=O)(=O)N3CC(C)CC(C)C3)cc12 (stereo not drawn),-1%,?,23µM*,-1%
COc1ccc(NS(=O)(=O)c2ccc(NC(=O)c3ccc(N(C)S(C)(=O)=O)cc3)cc2)c(OC)c1,?,i,4.6µM*,?
CCc1ccc(C(O)c2ncc(-c3ccccc3OC)[nH]2)cc1 (stereo not drawn),0%,i,i,-11%
CNC(=S)N/N=C/c1ccc(-c2ccc(C(=O)O)cc2)o1,?,6.5µM*,i,8.2µM*
Cc1ccc(C(=O)N/C(=C/c2ccc(-c3cccc([N+](=O)[O-])c3)o2)C(=O)NC(C)(C)C)cc1,2%,i,i,-4%
COc1ccc(/C=C2\SC(=O)N(CCNC(=O)C3CCN(S(=O)(=O)c4cccs4)CC3)C2=O)cc1,3%,15µM*,i,1%
Cc1nn(CCCC(=O)Nc2ccccc2C(F)(F)F)c(=O)c2c1sc1ccccc12,·,i,i,·
Cc1[nH]nc2c1-c1nc3ccccc3nc1C(C)(C)C2,-19%,18µM*,?,-22%
C=C(C)CNC(=S)N/N=C(\C)c1ccc(OC)cc1,9%,16µM*,?,2%
COc1cc(C(=O)NCC(=O)N2CCN(S(=O)(=O)c3cc(C)ccc3C)CC2)cc(OC)c1OC,7.3µM*,?,3.3µM*,6.5µM*
CNC(=O)c1ccc2nc(-c3cccc(C)c3)c(-c3cccc(C)c3)nc2c1,·,i,i,·
CC(=O)c1ccc(Nc2nc(C(C)N)cs2)cc1 (stereo not drawn),12%,i,i,7%
Cc1ccc(C(=O)Nc2ccc(S(=O)(=O)N3CCCC3)cc2)cc1,-13%,?,i,-4%
O=C(NCc1ccccc1)c1cccc(S(=O)(=O)NCc2ccccc2)c1,-10%,16µM*,i,-2%
CN1CCN(NC(=O)c2cc(-c3cccc(Cl)c3)nc3ccccc23)CC1,16µM*,i,i,?
CCC1C/C(=C\c2cccnc2)C(=O)/C(=C/c2cccnc2)C1 (stereo not drawn),?,?,3.7µM*,?
COC(=O)c1c(C)[nH]c(C(=O)C(C)OC(=O)C2CC2)c1C (stereo not drawn),8%,12µM*,?,0%
Cc1cccc(Cn2c(COc3ccc(Cl)cc3)nc3ccccc32)c1,·,i,i,·
CC(C)c1ccc(/C=C(\C#N)c2nc(-c3ccc(O)cc3)cs2)cc1,·,?,i,·
COc1ccc(N(Cc2nnc3n2CCCCC3)C(=O)Nc2ccc(Cl)cc2)cc1Cl,·,?,i,·
O=C(Nc1cnn(Cc2ccc(Cl)cc2Cl)c1)c1noc2c1CCc1ccccc1-2,·,i,i,·
Cc1nn(C)c(Cl)c1NC(=O)OCc1ccc(Cl)cc1Cl,-2%,2.6µM*,4.1µM*,-26%
Cc1ccccc1Cn1nc(C)c(NC(=O)C2(C)CC2(Cl)Cl)c1C (stereo not drawn),1%,?,i,1%
N#C/C(=C\c1ccc(Sc2ccccc2)o1)c1nc2ccccc2[nH]1,-14%,i,i,-27%
SMILES,HT1080NT lethal,KB-V1 cytotox,KB-3-1 cytotox,HT1080 IDH1KD tx
O=C(CCOc1cccc(Br)c1)Nc1ccc(F)c(S(=O)(=O)N2CCOCC2)c1,-17%,23µM*,i,-23%
CCOc1ccc(CNS(=O)(=O)c2ccc(-c3coc(C)n3)cc2)cc1OC,·,23µM*,?,·
O=C(CS(=O)(=O)c1cccc2nsnc12)N1CCN(c2cccc(C(F)(F)F)c2)CC1,·,?,i,·
Cc1[nH]nc2c1C(c1ccc(-c3ccccc3C#N)o1)C(C#N)=C(N)O2 (stereo not drawn),?,i,i,11µM*
CCc1ccc2c(c1)c(=O)c(C(=O)c1ccccc1)cn2CC(=O)Nc1ccc(C)c(Cl)c1,·,i,i,·
CC(=O)c1c(O)cc(O)c(C(C)=O)c1O,13µM*,i,i,18µM*
COc1ccc(Cl)cc1NC(=O)CSc1nnc(C)n2c1cc1occc12,·,i,i,·
C=CCNC(=S)N/N=C/c1ccc(N(CC)Cc2ccccc2)cc1,-15%,13µM*,?,?
Cc1ccc(CC(=O)Nc2c(C(=O)N3CCN(c4ccccc4F)CC3)oc3ccccc23)cc1,·,i,i,·
CCOc1ccc(N/C(N)=N/c2nc(CSc3nnc(C)s3)cc(=O)[nH]2)cc1,0.21µM*,?,0.73µM*,0.92µM*
CCOC(=O)CNC(=S)N(Cc1cccs1)C1CCCCC1,5%,7.3µM*,i,15%
O=C(COC(=O)c1c(Cl)cccc1Cl)Nc1ccccc1Br,-1%,18µM*,i,3%
Cc1ccc(-c2ccc(=O)n(CCC(=O)NCCc3ccccc3)n2)cc1,·,i,i,·
Cn1nc(C(C)(C)C)cc1C(=O)NCc1ccc(N2CCCC2=O)cc1,?,0.58µM*,0.65µM*,?
COc1cccc(C2=CC(c3ccccc3O)NC(C)(C)N2)c1 (stereo not drawn),·,i,i,·
COc1ccc2occ(C(=O)c3ccccc3)c2c1,-1%,i,?,0%
C=CCn1c(O)c(N=NC(=O)CNC(=O)c2ccco2)c2ccccc21,?,?,?,21µM*
Cc1ccc(S/C(=N/S(=O)(=O)c2ccc(Cl)cc2)c2ccccc2)cc1,·,i,?,·
CCN(CCn1cccn1)Cc1nc(-c2ccc(OC)cc2)no1,2%,?,i,-1%
COc1ccc2c(c1)N(C[C@H](C)CN(C)C)c1ccccc1S2,23µM*,?,i,21µM*
COc1ccc(OC)c(NC(=O)CSC2=Nc3ccccc3C3=NC(CC(=O)NCc4ccc5c(c4)OCO5)C(=O)N23)c1 (stereo not drawn),·,i,i,·
CCOc1ccc(Nc2nc(N)nc(CSC(=S)N3CCOCC3)n2)cc1,-1%,?,i,-13%
COc1ccc(OC)c(CCNC(=O)CS(=O)(=O)Cc2nc(-c3ccccc3Cl)oc2C)c1,-13%,i,i,-13%
CCOc1ccccc1CNC(=O)c1sc2ncccc2c1-n1cccc1,·,i,i,·
CN(CC(=O)Nc1ccc(Cl)c(C(F)(F)F)c1)C(=O)c1ccc(S(=O)(=O)N2CCOCC2)cc1,-24%[9.24 µM],?,8.2µM*,10µM*
SMILES,HT1080NT lethal,KB-V1 cytotox,KB-3-1 cytotox,HT1080 IDH1KD tx
CSc1cc(-c2ccc(Cl)cc2)n(Cc2ccccc2)c(=O)c1C#N,5%,i,16µM*,6%
CC(=O)N1c2ccc(S(=O)(=O)N3CCN(c4ccc(C)cc4C)CC3)cc2CC1C (stereo not drawn),·,i,i,·
CCCn1c(O)c(N=N)c2ccccc21,-4%,i,i,-9%
O=C(Cn1c(=O)n(Cc2ccc3c(c2)OCO3)c(=O)c2ccccc21)Nc1cccc(Cl)c1,·,i,i,·
Cc1ccc(Cl)cc1NC(=O)Cn1cc2c(n1)CCCCC2,·,i,i,·
O=S(=O)(c1ccccc1)c1ncc(C(F)(F)F)cc1Cl,?,i,i,16µM*
CCOC(=O)c1ccccc1NC(=O)Cn1c(=O)n(CCC(=O)NCc2ccccc2OC)c(=O)c2ccccc21,·,i,i,·
COc1ccccc1Cn1c(CCCO)nc2ccccc21,-6%,?,i,0%[9.24 µM]
